# Assay results taken from PubChem BioAssay (NCATS).
# Values without a mark were called inactive. Inconclusive results are not listed. A call without a number means that no potency is given here. Activity calls are given as the source filed them. The call rests on the fitted dose curve; in most records, active means well fitted curve in the direction sought with a large enough effect; inconclusive means small, poorly fitted or top-dose-only effect, or another doubt; inactive means no such curve, though single readings can be large; an effect the other way counts as inactive or inconclusive. Where a SMILES comes first, the peptide text is derived from it. [ ]: non-standard residue; d: D form. PhLac = O=C(O)[CH](O)Cc1ccccc1; NMeV = CN[CH](C(=O)O)C(C)C
# Key:
# [1] = biological target: Glutathione peroxidase 1 (Homo sapiens) (UniProt P07203); experiment: Primary qHTS Assay for Inhibitors of Recombinant Selenoprotein Glutathione Peroxidase 1 (GPX1) (AID 1845191); further: nearly all actives have a fitted effect of over 65% in size
# Chain of Glutathione peroxidase 1 (Homo sapiens) (P07203 whole entry, looked up): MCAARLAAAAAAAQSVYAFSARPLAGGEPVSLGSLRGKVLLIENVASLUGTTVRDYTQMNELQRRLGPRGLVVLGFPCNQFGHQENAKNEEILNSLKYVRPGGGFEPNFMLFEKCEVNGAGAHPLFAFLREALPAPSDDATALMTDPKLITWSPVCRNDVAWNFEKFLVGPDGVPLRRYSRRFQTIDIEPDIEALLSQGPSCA
# In short: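 GPX1 10 nM, GR 100 nM, GSH 1 mM, NADPH 0.5 mM, CHP 0.5 mM (final). 30-min cpd preincubation, RT. Ex340/Em450 read t=0, t=15 min.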
# [2] = biological target: Phospholipid hydroperoxide glutathione peroxidase GPX4 (Homo sapiens) (UniProt P36969); experiment: Primary qHTS Assay for Inhibitors of Recombinant Selenoprotein Glutathione Peroxidase 4 (GPX4) (AID 1845192); further: nearly all actives have a fitted effect of over 65% in size; on activity change, negative = inhibition: series mostly up to about 50 µM
# Chain of Phospholipid hydroperoxide glutathione peroxidase GPX4 (Homo sapiens) (P36969 whole entry, looked up): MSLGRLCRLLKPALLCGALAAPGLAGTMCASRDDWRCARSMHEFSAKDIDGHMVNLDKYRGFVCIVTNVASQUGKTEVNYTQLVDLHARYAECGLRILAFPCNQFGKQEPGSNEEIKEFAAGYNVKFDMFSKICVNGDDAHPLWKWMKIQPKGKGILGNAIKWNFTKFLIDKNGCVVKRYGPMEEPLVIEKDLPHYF
# In short: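 qHTS, GR-coupled: GPX4 200 nM + cpd 30 min RT → GSH 1 mM, NADPH 0.5 mM, GR 100 nM → CHP 0.5 mM start; fluor 340/450 at t0 and t15 min; no-enzyme wells as control.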
# [3] = biological target: Luciferin 4-monooxygenase (Photinus pyralis) (UniProt P08659); experiment: Primary firefly luciferase (FLuc) qHTS assay for identification of artifact compounds. (AID 1845220); further: nearly all actives have a fitted effect of over 60% in size; on activity change, negative = inhibition: series mostly up to about 54 µM
# In short: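 qHTS, 15 min compound preincubation with substrate (10 uM luciferin, 10 uM ATP) at RT, then 10 nM FLuc; 5 min; luminescence; % inhibition vs no-enzyme/DMSO controls, 4-parameter Hill fit.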
# [4] = Primary fluorescence-based thiol-reactive (MSTI) qHTS assay for identification of artifact compounds. (AID 1845221); further: nearly all actives have a fitted effect of over 65% in size; further: potency means the concentration at half of the fitted maximal effect;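 on activity change, negative = thiol reactive: series mostly up to about 54 µM; thiol-reactive compounds lower the probe fluorescence signal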
# In short: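 One-hour, room-temperature, dark incubation of compound with 4 uM MSTI in PBS (pH 7.4, 2% DMSO) precedes a fluorescence read at 525 nm excitation, 598 nm emission; Hill-equation fitting yields concentration-response values.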
# [5] = tested on: Nanoluciferase (engineered Oplophorus gracilirostris luciferase); experiment: Primary Nanoluciferase (NLuc) qHTS assay for identification of artifact compounds. (AID 1845222); further: series mostly up to about 54 µM
# In short: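 Luminescence read-out of secreted NLuc in S16 cell conditioned medium (1:55); compounds tested with 15 min RT preincubation, then Nano-Glo substrate 1:100, 5 min. % inhibition vs no-enzyme and DMSO controls, 4-parameter Hill fit.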
# [6] = Primary redox qHTS assay for identification of artifact compounds. (AID 1845223)
# In short: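 Redox-cycling detection via DTT (250 uM final) oxidation coupled to Amplex Red (25 uM)/HRP (250 mU/mL) in HBSS. 15 min preincubation plus 30 min after DTT, room temperature. Ex/Em 525/598 nm; 4-parameter Hill fit against DMSO and 10 uM DA3003.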
smiles,measurement,setting,value
COC(=O)C1=CO[C@@H](O[C@@H]2O[C@H](CO)[C@@H](O)[C@H](O)[C@H]2O)[C@@H]2[C@@](C)(O)[C@@H](O)C[C@]12O,Potency,[1],inactive
same,Potency,[2],inactive
same,Potency,[3],inactive
same,Potency,[4],inactive
same,Potency,[5],inactive
same,Potency,[6],inactive
CC(C)C(C(=O)N1CCCC1C(=O)O)N(C)C(=O)C(O)Cc1ccccc1 (stereo not given) (H-[PhLac]-[NMeV]-Pro-OH; configuration not given here),Potency,[1],inactive
same,Potency,[2],inactive
same,Potency,[3],inactive
same,Potency,[4],inactive
same,Potency,[5],inactive
same,Potency,[6],inactive
C[C@@H](Nc1cc(NS(=O)(=O)N2CCC2)nc(SCc2cccc(F)c2F)n1)[C@@H](O)CO,Potency,[1],inactive
same,Potency,[2],inactive
same,Potency,[3],inactive
same,Potency,[4],inactive
same,Potency,[5],inactive
same,Potency,[6],inactive
CNC(=O)[C@H]1O[C@@H](n2cnc3c(NCc4ccc(N)c(I)c4)ncnc32)[C@H](O)[C@@H]1O,"activity, negative = inhibition",[1],3.67% [at 9.52 µM]
same,"activity change, negative = inhibition",[2],-1.09% [at 9.73 µM]
same,outcome,[3],inactive [at 11.6 µM]
same,"activity change, negative = thiol reactive",[4],20.2% [at 11.5 µM]
same,"activity, negative = inhibition",[5],-0.867% [at 11.6 µM]
same,redox activity (% of DA3003),[6],1.11% [at 11.5 µM]
COCCCNCC1COc2ccccc2O1 (stereo not given),Potency,[1],inactive
same,Potency,[2],inactive
same,Potency,[3],inactive
same,Potency,[4],inactive
same,Potency,[5],inactive
same,Potency,[6],inactive
C/C=C1/[C@H](O[C@@H]2O[C@H](CO)[C@@H](O)[C@H](O)[C@H]2O)OC=C(C(=O)OC)[C@H]1CC(=O)O[C@@H]1O[C@H](CO)[C@@H](O)[C@H](O)[C@H]1O,Potency,[1],inactive
same,Potency,[2],inactive
same,Potency,[3],inactive
same,Potency,[4],inactive
same,Potency,[5],inactive
same,Potency,[6],inactive
COc1ccccc1-n1c(SCC(=O)Nc2nc3ccc(C)cc3s2)nc2c(c1=O)SCC2,Potency,[1],inactive
same,Potency,[2],inactive
same,Potency,[3],inactive
same,Potency,[4],inactive
same,Potency,[5],inactive
same,Potency,[6],inactive
C=CCc1ccc(O[C@@H]2O[C@H](CO[C@@H]3O[C@H](CO)[C@@H](O)[C@H](O)[C@H]3O)[C@@H](O)[C@H](O)[C@H]2O)c(O)c1,Potency,[1],inactive
same,Potency,[2],inactive
same,Potency,[3],inactive
same,Potency,[4],inactive
same,Potency,[5],inactive
same,Potency,[6],inactive
C=C1C2=CC(O)C(C)C1(C)CC/C(C)=C/CCC1(C)OC1C2=O (stereo not given),Potency,[1],inactive
same,Potency,[2],inactive
same,Potency,[3],inactive
same,Potency,[4],inactive
same,Potency,[5],inactive
same,Potency,[6],inactive
CC(=O)c1c(O)cc2c(c1C)C(=O)CC(O)C2 (stereo not given),Potency,[1],inactive
same,Potency,[2],inactive
same,Potency,[3],inactive
same,Potency,[4],10.6 µM (active)
same,Potency,[5],inactive
same,Potency,[6],inactive
CC(=O)O[C@H]1CC[C@@]2(CI)C(=CC[C@@H]3[C@@H]2CC[C@]2(C)[C@@H]([C@H](C)CCCC(C)C)CC[C@@H]32)C1,"activity, negative = inhibition",[1],1.81% [at 9.52 µM]
same,"activity change, negative = inhibition",[2],1.73% [at 9.73 µM]
same,"activity change, negative = inhibition",[3],3.6% [at 11.6 µM]
same,"activity change, negative = thiol reactive",[4],-0.863% [at 11.5 µM]
same,"activity, negative = inhibition",[5],-1.76% [at 11.6 µM]
same,redox activity (% of DA3003),[6],-3.63% [at 11.5 µM]
O=C(O[C@H]1[C@@H]2C[C@@H]3OC[C@@](O)([C@H]2[C@H](O[C@@H]2O[C@H](CO)[C@@H](O)[C@H](O)[C@H]2O)O3)[C@@H]1O)c1ccccc1,Potency,[1],inactive
same,Potency,[2],inactive
same,Potency,[3],inactive
same,Potency,[4],5.19 µM (active)
same,Potency,[5],inactive
same,Potency,[6],inactive
Clc1ccc2c(c1)C1=NCCN1c1c(-c3noc(C4CC4)n3)ncn1-2,Potency,[1],inactive
same,Potency,[2],inactive
same,Potency,[3],inactive
same,Potency,[4],inactive
same,Potency,[5],inactive
same,Potency,[6],inactive
CCC1CC2C(C)=CC3CCCCC3C2(C)C2(OC(=O)C(C)(O)OC2=O)O1 (stereo not given),Potency,[1],inactive
same,Potency,[2],inactive
same,Potency,[3],inactive
same,Potency,[4],inactive
same,Potency,[5],inactive
same,Potency,[6],inactive
CC1(C)CC[C@]2(C(=O)O)CC[C@]3(C)C(=CCC4[C@@]5(C)C[C@H](O)[C@H](O[C@@H]6OC[C@H](O)[C@H](O)[C@H]6O)[C@@](C)(CO)C5CC[C@]43C)[C@@H]2C1 (stereo not given in full),Potency,[1],inactive
same,Potency,[2],inactive
same,Potency,[3],inactive
same,Potency,[4],inactive
same,Potency,[5],inactive
same,Potency,[6],inactive
C[C@@H]1C(=O)O[C@H]2[C@H]1CC[C@@]1(C)C(=O)C=C[C@](C)(O)[C@H]21,Potency,[1],inactive
same,Potency,[2],inactive
same,Potency,[3],inactive
same,Potency,[4],21.2 µM (active)
same,Potency,[5],inactive
same,Potency,[6],inactive
C=CC1(C)C=C2C(=O)CC3C(C)(C)CCCC3(C(=O)O)C2(O)CC1 (stereo not given),Potency,[1],inactive
same,Potency,[2],inactive
same,Potency,[3],inactive
same,Potency,[4],inactive
same,Potency,[5],inactive
same,Potency,[6],inactive
COc1ccc(/C=C/C(=O)O[C@H]2[C@@H]3C=CO[C@@H](O[C@@H]4O[C@H](CO)[C@@H](O)[C@H](O)[C@H]4O)[C@@H]3[C@@]3(CO)O[C@@H]23)cc1O,Potency,[1],inactive
same,Potency,[2],inactive
same,Potency,[3],inactive
same,Potency,[4],11.6 µM (active)
same,Potency,[5],inactive
same,Potency,[6],inactive
CC1(C)CCCC2(C)C3=C(C(=O)OC3O)C(O)CC12 (stereo not given),Potency,[1],inactive
same,Potency,[2],inactive
same,Potency,[3],inactive
same,Potency,[4],inactive
same,Potency,[5],inactive
same,Potency,[6],inactive
COc1cc(C2Oc3c(OC)cc(CCCO[C@@H]4O[C@H](CO)[C@@H](O)[C@H](O)[C@H]4O)cc3C2CO)ccc1O (stereo not given in full),Potency,[1],inactive
same,Potency,[2],inactive
same,Potency,[3],inactive
same,Potency,[4],13 µM (active)
same,Potency,[5],inactive
same,Potency,[6],inactive
